The list is not random: actives were taken first. Their share in the collection is about 1.4%.
HTT ATP protect – cytoprotection in Huntington HTT-Q103 PC12 cell model; PC12 HTT-Q103 induced, cytoprotection, ATP luminescence, 40 h; Potency, µM (top dose mostly 56.4 µM), most hits filed as activators; hit rate 0.14% among 230,000; also: nearly all actives have a fitted effect of over 45% in size
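Readout: ATPlite luminescence (ATP level). Model: stable PC12, inducible Htt exon1 Q103-GFP. Inducer: tebufenozide, 100 nM final. Compounds: dose series. No G418 in medium.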
HttQ103 aggreg – mutant huntingtin aggregation inhibition | PC12 HttQ103-GFP aggregates, Acumen cytometry, 40 h | Potency, µM (series often up to 46.1 µM), actives largely listed as inhibitors | hit rate 1.1% among 220,000; also: nearly all actives have a fitted effect of over 60% in size
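Read-out: GFP aggregate count by laser scanning cytometer (488 nm excitation, 500-530 nm emission, 1–25 µm objects >6 SD above background). Cells: PC12, inducible HTTex1-Q103-GFP, 100 nM tebufenozide; compounds titrated.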
ERK EGF inh – blocks ERK signaling stimulated by EGF | Potency, µM (titrated, usually from 11.5 µM), usual class: inhibitors | hit rate 0.41% among 130,000 | HEK293-V1b, EGF-stimulated phospho-ERK AlphaScreen; also: nearly all actives have a fitted effect of over 55% in size
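Cell line HEK293 (stable V1b), low serum overnight. Pretreatment: compound 30 min, 37C. EGF 25 nM, 5 min. Detection: SureFire AlphaScreen, 5 h RT. AC50 via standard Hill equation.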
Each line names hits and unclear results; the compound was inactive in the other large screens; ! = not confirmed by another sample. Calls follow the shape of the dose curve; as a rule, active = well fitted curve in the direction sought with a large enough effect; inconclusive = small, poorly fitted or top-dose-only effect, or another doubt; inactive = no such curve, though single readings can be large; an effect the other way counts as inactive or inconclusive.

COc1cc(-c2ccc(-[n+]3nc(-c4ccccc4)nn3-c3ccc([N+](=O)[O-])cc3)c(OC)c2)ccc1-[n+]1nc(-c2ccccc2)nn1-c1ccc([N+](=O)[O-])cc1	none (no result: ERK EGF inh)
N#C/C(=C\c1c[nH]c2ccccc12)C(=O)c1ccc(O)c(O)c1	none (no result: HttQ103 aggreg)
Cc1ccccc1OC[C@H](O)CO	none (no result: HttQ103 aggreg)
CC(C)NC(=O)CSc1nnc(-c2ccc(F)cc2)c2ccccc12	HTT ATP protect 12.6µM
Cc1cc(C(=O)CSc2nc3ccc(Cl)cc3[nH]2)c(C)n1CC1CCCO1 (configuration not stated)	HttQ103 aggreg 3.2µM (no result: ERK EGF inh)
Cc1cc2ccccn2c1C(=O)Nc1ccccc1	none
O=C(Nc1nc2c(s1)CCCC2)c1cccs1	none (no result: ERK EGF inh)
CCCCCC(=O)/C=C/C=C\C/C=C\C/C=C\CCCC(=O)O	none (no result: HttQ103 aggreg)
Cc1cc(SCC(=O)c2ccc(Br)cc2)cc(C)[o+]1	none (no result: HttQ103 aggreg, ERK EGF inh)
O=C(CN(C(=O)c1ccccc1Cl)C1CCCCC1)Nc1ccc(Cl)c([N+](=O)[O-])c1	HttQ103 aggreg inconclusive (no result: ERK EGF inh)
COc1ccc(-n2cnc(N)c2C(=O)c2cccc([N+](=O)[O-])c2)cc1	HttQ103 aggreg 8.9µM
CCOC(=O)C1CCN(C(c2cccnc2)c2c(NC(=O)c3ccco3)sc(C)c2C)CC1 (configuration not stated)	HttQ103 aggreg 7.94µM (no result: ERK EGF inh)
O=C(/C=C/c1ccccc1)NC(NC(=S)Nc1cc(Cl)ccc1Cl)C(Cl)(Cl)Cl (configuration not stated)	HttQ103 aggreg 2.82µM (no result: ERK EGF inh)
CC(=O)n1c(COS(C)(=O)=O)nc2ccccc21	none (no result: HttQ103 aggreg, ERK EGF inh)
CCOc1ccc2[nH]c3c(N4CCc5ccccc5C4)ncnc3c2c1	ERK EGF inh 32µM
COc1ccccc1CNc1ncnc2ccc(-c3ccc(C(=O)N(C)C)cc3)cc12	none (no result: HttQ103 aggreg, ERK EGF inh)
COc1cc2ncc(-c3ccccc3)nc2cc1OC	none (no result: HttQ103 aggreg, ERK EGF inh)
CC(C)=CCc1c(O)cc2occ(-c3ccc4c(c3)OCO4)c(=O)c2c1O	ERK EGF inh 22µM (no result: HTT ATP protect, HttQ103 aggreg)
CC(=O)N(C1=C(Cl)C(=O)c2ccccc2C1=O)C1CCCCC1	HttQ103 aggreg inconclusive, ERK EGF inh 25µM
COc1ccc(C(=O)Nc2nc3ccccc3[nH]2)cc1OC	none
O=C1C(Nc2ccccc2)=CC(=O)c2ncccc21	none (no result: HttQ103 aggreg, ERK EGF inh)
O=C(Cc1cccs1)Nc1nc2c(s1)CCCC2	HttQ103 aggreg 3.2µM (no result: ERK EGF inh)
CCCCC/C=C\C/C=C\C/C=C\CCCCCCC(=O)NCCc1ccc(O)c(O)c1	none (no result: HttQ103 aggreg)
COc1ccc(Cn2c(SCc3ccc(C)cc3)nc3cc(OC)c(OC)cc3c2=N)cc1Cl	HttQ103 aggreg inconclusive (no result: ERK EGF inh)
CO[C@H]1COC(=O)C/C=C\[C@H](C)[C@@H](OC)COC(=O)[C@H](Cc2ccccc2)NC(=O)C/C=C\[C@@H]1C	none (no result: HttQ103 aggreg, ERK EGF inh)
COC1C(OC(=O)/C=C/C=C/C=C/C=C/C(=O)O)CCC2(CO2)C1C1(C)OC1CC=C(C)C (configuration not stated)	none (no result: ERK EGF inh)
Cc1cc2ccccn2c1C(=O)c1cc([N+](=O)[O-])cc([N+](=O)[O-])c1	ERK EGF inh 28.2µM
O=C(NC(Cc1ccccc1)c1nc2ccccc2[nH]1)c1ccc(Cl)c([N+](=O)[O-])c1 (configuration not stated)	HttQ103 aggreg 7.9µM (no result: ERK EGF inh)
O=C(CN(C(=O)c1ccc(Cl)cc1)C1CCCCC1)Nc1ccc(Cl)c([N+](=O)[O-])c1	HttQ103 aggreg 12.6µM
Cc1nn(-c2ccccc2)c(N2CCCC2)c1/C=N/Nc1ccc(S(=O)(=O)Nc2ccccc2)cc1[N+](=O)[O-]	none
Nc1ccc(N)c(Cl)c1	none (no result: HttQ103 aggreg, ERK EGF inh)
O=C(C[n+]1ccccc1)c1ccc(-c2ccccc2)cc1	HTT ATP protect inconclusive
O=C(/C=C/c1ccccc1)NC(NC(=S)Nc1ccc(Cl)cc1)C(Cl)(Cl)Cl (configuration not stated)	none (no result: ERK EGF inh)
COc1cc2c(C#N)c(N3CCOCC3)nc(N)c2c(N)n1	HttQ103 aggreg inconclusive (no result: ERK EGF inh)
C=CCOC(=O)C(C(C)=O)C(NC(=O)OC)c1cccc(C(F)(F)F)c1 (configuration not stated)	none (no result: HttQ103 aggreg, ERK EGF inh)
COc1ccccc1CNC(=S)NCCc1ccccc1	HTT ATP protect 3.16µM
CC(C)C(NS(=O)(=O)c1c(Cl)cccc1Cl)C(=O)OCC(=O)c1c[nH]c2ccccc12 (configuration not stated)	ERK EGF inh 25µM
c1ccn(-c2ncnc3sc4c(c23)CCCC4)c1	none (no result: ERK EGF inh)
Cc1nn(CC(=O)NCc2cc3ccccc3[nH]2)c(C)c1[N+](=O)[O-]	ERK EGF inh 14.1µM
COC(=O)N[C@@H](/C=C/c1ccccc1)C[N+](=O)[O-]	HTT ATP protect inconclusive (no result: HttQ103 aggreg)
Cc1ccc(-n2c(CNc3ccc(F)cc3)nnc2SCC(N)=O)cc1	HttQ103 aggreg 22.4µM (no result: ERK EGF inh)
COc1cccc(-c2nccc(N(C)Cc3ccco3)n2)c1	none (no result: HttQ103 aggreg, ERK EGF inh)
COc1cc([C@@H]2c3cc4c(cc3[C@@H](OC3OC5COC(C)OC5C(O)C3O)[C@H]3COC(=O)[C@H]23)OCO4)cc(OC)c1O (some centres not stated)	none (no result: HttQ103 aggreg, ERK EGF inh)
COc1cccc(N2CCN(CC(=O)c3c[nH]c4ccc(OC)cc34)CC2C)c1 (configuration not stated)	HttQ103 aggreg 35.5µM (no result: ERK EGF inh)
CNC(=S)/N=C/NOCc1ccc(Cl)cc1Cl	HttQ103 aggreg 7.9µM, ERK EGF inh inconclusive
N#Cc1ccccc1OCC(O)CNCCNC(=O)Nc1ccccc1 (configuration not stated)	none (no result: HttQ103 aggreg, ERK EGF inh)
CN1/C(=C\C(=O)Nc2ccc(F)cc2)C(C)(C)c2ccccc21	HttQ103 aggreg 6.3µM (no result: ERK EGF inh)
Cc1onc(-c2ccccc2Cl)c1C(=O)Nc1nnc(-c2ccc(Br)cc2)s1	HttQ103 aggreg inconclusive (no result: ERK EGF inh)
CC1=C(CC[C@H](C)CO)O[C@@H]2C[C@@H]3[C@H]4CC[C@H]5C[C@@H](O)CC[C@]5(C)[C@@H]4CC(=O)[C@@]3(C)[C@@H]12	none (no result: HttQ103 aggreg, ERK EGF inh)
CN1/C(=C\C(=O)COC(=O)Cn2nnc(-c3ccccc3)n2)C(C)(C)c2ccccc21	HttQ103 aggreg 11.2µM (no result: ERK EGF inh)
CCNC(=O)/C=C1\NC(C)(C)Cc2c1ccc1ccccc21	none (no result: ERK EGF inh)
Fc1ccc2[nH]c3c(N4CCc5ccccc5C4)ncnc3c2c1	ERK EGF inh inconclusive
CCOC(=O)c1c(NC(=O)CN2CCN(C(=O)c3ccco3)CC2)sc2c1CCCC2	HttQ103 aggreg 25.1µM
CCN(CC)S(=O)(=O)c1cccc(-n2c(O)c(C=Nc3ccccc3C(=O)O)c3ccccc3c2=O)c1	none
COc1ccc(-c2cc(CNC(C)=O)on2)cc1	none (no result: ERK EGF inh)
CC(C)c1nnc(NC(=O)CCC(=O)Nc2ccc3cn[nH]c3c2)s1	none
O=C(c1ccco1)N(CCC(c1ccccc1)c1ccco1)Cc1ccc(F)cc1 (configuration not stated)	none (no result: ERK EGF inh)
COc1ccccc1C(=O)NCC(=O)Nc1ccccc1	HttQ103 aggreg 0.355µM (no result: ERK EGF inh)
c1ccc(-c2nnc3ccc(N4CCCC4)nn23)cc1	none (no result: ERK EGF inh)
COC(=O)[C@H](Cc1ccccc1)NC(=O)O[C@@H]1Cc2cc(OC)ccc2O[C@H]1c1cccc(OC)c1	none (no result: HttQ103 aggreg)
CCOc1ccc(C(=O)Nc2cc(-c3nc4ccccc4[nH]3)ccc2Cl)cc1[N+](=O)[O-]	HttQ103 aggreg 13µM
CSCC[C@H](NC(=O)c1ccc(Cl)c([N+](=O)[O-])c1)c1nc2ccccc2[nH]1	ERK EGF inh inconclusive
CCCn1c(-c2ccc(F)cc2)nc2c(NCCN3CCCCC3)nc(C)nc21	none (no result: HttQ103 aggreg)
O=C1OC2(c3cc(Br)c(O)c(Br)c3Oc3c2cc(Br)c(O)c3Br)c2c(Cl)c(Cl)c(Cl)c(Cl)c21	none (no result: HttQ103 aggreg, ERK EGF inh)
CC(C)NC(=O)N1CCC2(CC1)CCN(C(=O)c1cc(C(F)(F)F)cc(C(F)(F)F)c1)CC2	none (no result: HttQ103 aggreg)
CC[C@@H]1Cn2c(c3nc(-c4cc(Cl)cc(Cl)c4Cl)nc-3n(C)c2=O)N1	none (no result: HttQ103 aggreg, ERK EGF inh)
O=[N+]([O-])c1cccc(Cl)c1Cl	none (no result: HttQ103 aggreg, ERK EGF inh)
Cn1c(=O)c(Nc2ccc(O)cc2)c2c3c(cccc31)C(=O)c1ccccc1-2	ERK EGF inh 28.2µM
CCCC1=[N+](CC)CCn2c(C)ccc21	HttQ103 aggreg 11.2µM (no result: ERK EGF inh)
CCCC1=[N+](CC(=O)c2ccccc2)CCn2c(C)ccc21	HttQ103 aggreg inconclusive (no result: ERK EGF inh)

Screening results from PubChem BioAssay.
